# From PubChem BioAssay
# Values joined by “and” are separate entries in the source; they are usually repeats but may differ in a detail not shown here. Identical values can stand only once. For some assays here: Entries with a potency or affinity are not part of this list. The source holds several records for some structures; these can differ, active in one and inactive in another. Active and inactive are the calls of the source. Cut-off read from the data, not from the text of the source, unless noted: active = inhibition above about 80%; inactive = the rest.
# Columns and labels:
# [1] = circadian clock period modulators, cell-based, LOPAC library, luminescence reporter (AID 2774; call rule not given here;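 note: values are relative to mean of DMSO wells on each plate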); settings: circadian reporter cells, at 7 µM, actives lie on both sides
# [2] = system: Hepatitis C virus NS3 helicase; assay: HCV NS3 helicase inhibitors, primary screen, biochemical, fluorescence polarization, LOPAC1280 library (AID 687035; in the data active = inhibition above about 37%); settings: Purified HCV NS3 helicase, Cy5-dT15 ssDNA binding fluorescence polarization; stronger effect = higher value; concentration not given here
# [3] = Cy5 fluorescence quenching or enhancement artefacts, artefact control for HCV NS3 helicase inhibitor project, biochemical, LOPAC1280 (AID 687037; call rule not given here); settings: Cy5-DNA-NS3h complex fluorescence interference counterscreen
# [4] = LFS_MB_1R medulloblastoma cell growth inhibition, synergistic combos for chromothripsis tumors, cisplatin or BGB combos (AID 1671452); settings: LFS_MB_1R medulloblastoma cells, stronger effect = higher value;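 note: cells exposed for 96 hours before readout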
# [5] = CRL2098 osteosarcoma cell growth inhibition, synergistic combos for chromothripsis tumors, BGB or cisplatin IC20 combos (AID 1671454); settings: CRL2098 osteosarcoma cells, drug combinations, stronger effect = higher value;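 note: cells exposed for 96 h before readout; 0% = vehicle DMSO and 100% = killing by high DMSO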
# [6] = HD-MB03 medulloblastoma cell growth inhibition, synergistic combos for chromothripsis tumors, BGB or cisplatin IC20 combos (AID 1671455; in the data active = inhibition above about 83%;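 note: 0% = vehicle DMSO and 100% = high DMSO as cytotoxic control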); settings: HD-MB03 medulloblastoma cells, stronger effect = higher value
# [7] = UWB1.289 ovarian carcinoma cell growth inhibition, synergistic combos for chromothripsis tumors, BGB or cisplatin combos (AID 1671456); settings: UWB1.289 ovarian carcinoma cells, stronger effect = higher value;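 note: cells exposed to compound for four days; 0% = vehicle DMSO and 100% = killing by high DMSO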
# [8] = LFS_MB_2R medulloblastoma cell growth inhibition, synergistic combos for chromothripsis tumors, cisplatin combos (AID 1671457); settings: LFS_MB_2R medulloblastoma cells, stronger effect = higher value;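 note: cells exposed to compound for four days before readout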
# [9] = UWB1.289_BRCA1 ovarian cancer growth, cell-based, BGB or cisplatin combinations (AID 1671459); settings: UWB1.289 BRCA1 ovarian carcinoma, drug combinations, stronger effect = higher value
# [10] = human astrocyte viability loss, single and combined drugs, cytotoxicity control for chromothriptic childhood tumor combination screen, cell-based, BGB or cisplatin IC20 combos (AID 1671460); settings: Human astrocytes, drug combinations, stronger effect = higher value;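 note: cells exposed to compounds for 96 hours before viability readout; 0% = vehicle and 100% = killing control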
# [11] = phospholipid biosynthesis inhibitors in animal cells, primary screen, cell-based, LOPAC library, screen 4 (AID 1347384; call rule not given here); settings: phospholipid biosynthesis inhibition screen, at 10 µM
# [12] = viability rescue of complex I mutant cybrids, primary screen, cell-based, galactose medium, ATP luminescence (AID 1645843;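 active = z-score of at least 1.8 in each of two replicates, scored against plate mean and spread of sample wells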;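 note: positive z means more ATP and so rescue of galactose-driven cybrid death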); settings: complex I mutant cybrid cells, 72 h, stronger effect = higher value
# [13] = kinase inhibitors against Plasmodium liver-stage infection, cell-based, known kinase inhibitor set, luminescence, hepatoma host viability (AID 624392; call rule not given here;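 note: infected cells incubated roughly two days before readout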); settings: Plasmodium liver stage in hepatoma cells, luciferase luminescence, concentration not given here; liver cell % of control: measured here: host liver cell viability; parasite % of control: stronger effect = lower value
# [14] = liver-stage malaria parasite growth inhibition, primary screen, cell-based, HepG2, luciferase luminescence, HepG2 viability (AID 624349; in the data active = parasite load remaining mostly below about 12%, no sharp cut-off; inactive = mostly above about 10%;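 note: 100% = mean of DMSO negative control wells on the same plate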); settings: P. berghei liver stage in HepG2, luciferase luminescence, concentration not given here; parasite load remaining: stronger effect = lower value; viability: measured here: HepG2 viability without parasites
# [15] = polyglutamine-triggered caspase-3 activation inhibitors, cell-based (AID 1583); settings: polyglutamine-induced caspase-3 activation, cell assay; stronger effect = higher value;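 tested at 10 µM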
# [16] = suppressors of polyQ aggregation in yeast, 75Q-TubU reporter (AID 1593); settings: Yeast 75Q polyglutamine aggregation reporter
# [17] = rescue of polyQ-huntingtin neuronal dysfunction in worms, whole organism, C. elegans mechanosensory neurons, N-terminal huntingtin (AID 1599); settings: touch response, stronger effect = higher value
# [18] = measured here: combination with BGB IC40, at 0.05 µM
# [19] = measured here: combination with cisplatin, at 0.5 µM
# [20] = measured here: combination with cisplatin, at 5 µM
# [21] = measured here: combination with BGB at IC20, at 0.5 µM
# [22] = measured here: combination with cisplatin at IC20, at 0.5 µM
# [23] = measured here: combo with BGB at IC20, at 0.5 µM
# [24] = measured here: combo with cisplatin at IC20, at 0.5 µM
# [25] = measured here: inhibition with BGB combination, at 0.05 µM
# [26] = measured here: inhibition with cisplatin combination, at 0.05 µM
# [27] = BGB combination, concentration series, at 5 µM
# [28] = cisplatin combination, concentration series, at 5 µM
# [29] = measured here: combo with BGB IC20, at 0.5 µM
# [30] = measured here: combo with cisplatin IC20, at 0.5 µM
smiles,measurement,setting,value
O=c1[nH]c(=O)n([C@H]2C[C@H](O)[C@@H](CO)O2)cc1/C=C/Br,period change,[1],-0.01 h (inactive)
same,inhibition,[2],-1% (inactive)
same,fluorescence ratio (interference),[3],1 (inactive)
COc1ccc(C(=O)CC2(O)C(=O)Nc3c(Cl)ccc(Cl)c32)cc1 (stereo unspecified),inhibition,[4]; at 0.5 µM,2.98% (inactive)
same,inhibition,[4]; [18],-32.3%
same,inhibition,[4]; [19],23.2%
same,inhibition,[4]; [20],27.4%
same,inhibition,[5]; at 0.5 µM,-4.98% (inactive)
same,inhibition,[5]; [21],4.02%
same,inhibition,[5]; [22],-4.5%
same,inhibition,[6]; at 0.5 µM,57.3% (inactive)
same,inhibition,[6]; [23],58.6%
same,inhibition,[6]; [24],55.7%
same,inhibition,[7]; at 0.5 µM,11.3% (inactive)
same,inhibition,[7]; [25],-8.43%
same,inhibition,[7]; [26],-6.45%
same,inhibition,[8]; at 0.5 µM,-4.47% (inactive)
same,inhibition,[8]; [19],-11.7%
same,inhibition,[8]; [20],-26.3%
same,inhibition,[9]; [27],47.8%
same,inhibition,[9]; at 0.5 µM,14.6% (inactive)
same,inhibition,[9]; [28],51.1%
same,inhibition,[10]; at 0.5 µM,9.33% (inactive)
same,inhibition,[10]; [29],10.9%
same,inhibition,[10]; [30],2.7%
Nc1nc(N)c(N=O)c(OCC2CCCCC2)n1,inhibition,[2],-2% (inactive)
same,fluorescence ratio (interference),[3],0.9 (inactive)
same,outcome,[11],inactive
same,z-score,[12],1.21 (inactive)
Cc1cn([C@@H]2O[C@H](CO)[C@@H](O)[C@@H]2F)c(=O)[nH]c1=O,inhibition,[4]; at 0.5 µM,-24% (inactive)
same,inhibition,[4]; [18],-37.2%
same,inhibition,[4]; [19],-20.9%
same,inhibition,[4]; [20],-19%
same,inhibition,[5]; at 0.5 µM,-20.9% (inactive)
same,inhibition,[5]; [21],-6.05%
same,inhibition,[5]; [22],-15.6%
same,inhibition,[6]; at 0.5 µM,-11.4% (inactive)
same,inhibition,[6]; [23],-16%
same,inhibition,[6]; [24],-8.28%
same,inhibition,[7]; at 0.5 µM,-3.54% (inactive)
same,inhibition,[7]; [25],-7.92%
same,inhibition,[7]; [26],2.99%
same,inhibition,[8]; at 0.5 µM,-27.6% (inactive)
same,inhibition,[8]; [19],-30.2%
same,inhibition,[8]; [20],-44.4%
same,inhibition,[9]; [27],-5.53%
same,inhibition,[9]; at 0.5 µM,-5.97% (inactive)
same,inhibition,[9]; [28],11.6%
same,inhibition,[10]; at 0.5 µM,10.9% (inactive)
same,inhibition,[10]; [29],14.5%
same,inhibition,[10]; [30],15.4%
C=CC(=O)Nc1cccc(Nc2nc(NC3CCC(N(C)C)CC3)nc3c2ncn3C(C)C)c1 (stereo unspecified),liver cell % of control,[13],43.6%
same,parasite % of control,[13],15.4% (inactive)
N#Cc1c(C2CCNCC2)cc(-c2c(O)cccc2OCC2CC2)nc1N,parasite load remaining,[14],29.7% (inactive)
same,viability,[14],88.8%
COc1ccc(-c2c(-c3ccc(O)cc3O)n[nH]c2C)cc1,z-score,[12],-1.81 (inactive)
O=C(Nc1nc2ccccc2n1CCN1CCOCC1)c1cccc([N+](=O)[O-])c1,parasite load remaining,[14],33.2% (inactive)
same,viability,[14],151%
same,inhibition,[2],-2% (inactive)
same,fluorescence ratio (interference),[3],1.1 (inactive)
same,outcome,[11],inactive
same,z-score,[12],1.46 (inactive)
CN(C)C(=O)[C@H](O)[C@H](Cc1ccccc1)NC(=O)c1cc2cc(Cl)ccc2[nH]1,outcome,[11],inactive
same,z-score,[12],3.02 (active)
Cc1cc(Cl)ccc1OCCCC(=O)NO,outcome,[11],inactive
same,z-score,[12],0.555 (inactive)
Cc1nc(N)sc1-c1ccnc(Nc2ccc(N3CCOCC3)cc2)n1,liver cell % of control,[13],72.4% and 73.5% and 98.2%
same,parasite % of control,[13],0.414% (inactive) and 0.47% (inactive) and 0.326% (active)
COc1ccc2c(c1OC)C(=O)OC2[C@H]1c2c(cc3c(c2OC)OCO3)CCN1C (stereo partly specified),inhibition,[15],-3.24%
same,score,[16],1.28
same,rescue above control,[17],-2.5
